Data taken from ChEMBL document CHEMBL5308541, “MAIP: An Open-Source Tool to Enrich High-Throughput Screening Output and Identify Novel, Druglike Molecules with Antimalarial Activity” (ACS Med Chem Lett, 2023).
Out of some 150,000 compounds screened, about 540 (0.36%) showed an effect of 50% or more. The full list was thinned out, with strong results kept by preference.

tested on: Plasmodium falciparum; test: Primary screen in NF54 nanoGlo assay, in single point, at 2uM, 72h; a lower Z score goes with more inhibition; assay type: functional, Erythrocyte; settings: timepoint 72 hour

Structure (SMILES) | % Inhibition [%] | Z score
CN1CCC(N(Cc2ccccc2)C(=O)c2cc3cnccc3[nH]2)CC1 | 52 | -7.83
O=C(NC1CNCCC1O)c1cc2c(Cl)cccc2[nH]1 (stereo not given) | -3 | 0.71
O=C(NCC1CC1)c1cc2c(OCc3ccc(Cl)cc3)cccc2[nH]1 | 51 | -9
Cc1cc(N2CCC(N(C)Cc3nc4ccc(F)cc4[nH]3)CC2)ncn1 | -13 | 2.24
CCOc1ccc2nc(CN(CC)CC3CCN(C4CCN(C)CC4)CC3)ccc2c1 | 80 | -13.89
c1ccc(CCC23CN(Cc4ccccn4)CC2CN(Cc2ccns2)C3)cc1 (stereo not given) | 86 | -17.09
Cn1cc(CC(=O)N2CC3CN(Cc4ccns4)CC3(CO)C2)c2ccccc21 (stereo not given) | -3 | 0.46
C[C@@H](c1cc2ccccc2o1)N(C)CCC(=O)N1CCN(c2ccc(F)cc2)CC1 | -2 | 0.48
O=C(c1ccnc2ccccc12)N1CCN(C2CCOCC2)CC1 | -6 | 0.98
O=C1CN(C(=O)c2ccnc3ccccc23)CCN1Cc1ccccc1F | 68 | -13.41
CN(CC(=O)N[C@H]1CCCN(c2cnccn2)C1)C1CCNCC1 | -7 | 1.05
Cc1noc(-c2ccnc(NC[C@@H](c3ccccn3)N3CCOCC3)c2)n1 | 95 | -18.79
Cc1noc(-c2ccnc(NC[C@H]3CCN(CC(F)(F)F)C3)c2)n1 | 2 | -0.25
Cc1noc(-c2ccnc(NCCc3coc(-c4ccccc4)n3)c2)n1 | 0 | -0.05
CC(C)N1CCN(c2cccc(Nc3ncccn3)c2)CC1 | 5 | -1.03
Cc1cccc(Nc2ccnc(Nc3ccc(N4CCN(C)CC4)cc3)n2)c1 | 89 | -13.46
c1cc(Nc2ccnc(C3CC3)n2)cc(N2CCCCCC2)c1 | -1 | 0.19
CCN(CCN1CCCCCC1)C(=O)NCCNc1ccncc1C | -11 | 2.32
Cc1cnccc1NCCNCc1cccc(OCCCCN2CCOCC2)c1 | 95 | -20.36
Cc1cnccc1NCCNCc1cnc(N2CCCCC2)nc1 | 57 | -12.25
Cc1cnccc1NCCNc1ncc(F)c(N2CCCC2)n1 | 25 | -3.87
CN(CCCNc1nccc2ncncc12)CC(F)(F)F | -2 | 0.32
Cc1cccc(-c2cccc(N3CCC(NCc4cc(C)[nH]n4)CC3)c2)c1 | -7 | 1.27
Cc1cccc(-c2cccc(N3CCC(NC[C@H]4CCC(=O)N4)CC3)c2)c1 | 1 | -0.25
Cc1ccccc1-c1cccc(N2CCC(NCC3CCNCC3)CC2)c1 | 98 | -19.56
NC(=O)C1CCN(CCCNc2ncnc3ccccc23)CC1 | 14 | -2.8
Cc1cccc2c(NCCCCN3CCN(CCO)CC3)ncnc12 | -12 | 1.79
CCc1ccc2ncnc(NCCCN3CCN(CCO)CC3)c2c1 | 65 | -12.99

Structure (SMILES) | % Inhibition [%] | Z score
Cc1ccc(-c2cccc3c(C(=O)NCCCN4CCC(N5CCCCC5)CC4)cc(C)nc23)cc1 | 98 | -16.9
Cc1cc(O)c2cccc(-c3cccc(C(=O)NCCCN4CCCC4)c3)c2n1 | -1 | 0.22
Cc1cnccc1NCCNC1CCN(C(=O)[C@@H]2CCCO2)CC1 | -9 | 1.97
Cn1cncc1[C@@H]1CNC[C@H]1CNC(=O)c1ccccc1NC1CCCCC1 | 75 | -14.83
COC(CN(Cc1nc(N)nc(Nc2ccc(C)cc2)n1)Cc1nc(N)nc(Nc2ccc(C)cc2)n1)OC | 85 | -18.33
CN(C)CCn1ncc(C(=O)NC2CCN(CC3CCCC3)CC2)c1-c1ccccc1 | 0 | 0.06
CCOc1cc(C(=O)NC2CCN(CC3CCCC3)CC2)cc(-c2ccccc2)c1OC | 71 | -12.46
CCc1ccc2nc(NC[C@H]3CCCN3C)cc(C)c2c1 | -2 | 0.32
Cc1ccc2cc(CNC[C@H]3CCN(C4CC4)C3)ccc2n1 | 0 | 0.09
Cc1ccc2nc(NC[C@H]3CCN(C4CC4)C3)cc(C)c2c1 | 55 | -8.34
COc1ccnc(NCCCc2nc(-c3ccncc3)cs2)n1 | 69 | -13.68
Nc1nnc(CCCNc2nccc(-c3ccncc3)n2)s1 | -9 | 1.91
c1ccc2c(Nc3ccc4[nH]cnc4c3)c3ccccc3nc2c1 | 98 | -19.44
Clc1cc(Nc2c3ccccc3nc3ccccc23)ccc1Oc1ccc2ccccc2c1Cl | -10 | 1.68
Oc1ccc(OC(F)(F)F)cc1-c1ccc2nccn2n1 | 86 | -17.13
CC(C)Nc1cc(-c2cc(OC(F)(F)F)ccc2O)ncn1 | 1 | -0.31
c1cc(-c2noc(C34CCCN(CCC3)C4)n2)cc(-n2ccnc2)c1 | 9 | -1.87
c1ccc(CNc2ccc(-c3noc(C45CCCN(CCC4)C5)n3)cn2)cc1 | 81 | -17.51
c1ccc(-c2nc3c(c(NCCNc4ncccn4)n2)CCC3)nc1 | 41 | -7.15
Cc1cc(F)ccc1CNc1ccc(N2CCN(C)CC2)nc1 | 3 | -0.45
OC1(Cn2ccnc2)CCN(Cc2ccnc3ccccc23)CC1 | -5 | 0.98
Cc1c(CN2CCC(O)(Cn3ccnc3)CC2)[nH]c2c(Cl)cccc12 | 95 | -16.38
CCn1cc(-c2cccc(C(=O)N[C@@H](C)CN3CCc4ccccc4C3)c2)cn1 | 53 | -10.47
CNC(=O)c1ccc(C(=O)Nc2nc(C3(C)CC3)ns2)cn1 | 23 | -4.92
Cc1cc(C)c(C)c(S(=O)(=O)NC2COCC2Cc2ccncc2)c1C (stereo not given) | 0 | -0.02
CCCC(=O)NC1COCC1Cc1ccncc1 (stereo not given) | 82 | -16.24
COCCC(=O)NC1COCC1Cc1ccnc2ccccc12 (stereo not given) | 1 | -0.24
